Molecules are shown by their SMILES. Values joined by “and” are separate entries in the source; they are usually repeats but may differ in a detail not shown here. Equal values may be shown once. Compounds without any hit were thinned out: in the full panel of roughly 79,000, 15% have a hit. Where a structure was tested more than once in an assay, its records may differ in their call. Active and inactive are the calls of the source. No stated cut-off is given here; in the data, active means growth inhibition above about 70%; inactive means the rest.

Assay [1] can be described thus: NCI Yeast Anticancer Drug Screen. Data for the rad50 strain (AID 155).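 Further: 0% = growth of vehicle-only cultures of the same strain.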 To be noted: S. cerevisiae rad50 strain growth inhibition, stronger effect = higher value. The essentials: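 A DNA repair-deficient yeast mutant serves as the test organism; compound-induced growth inhibition is calculated against vehicle-treated cells.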
Assay [2] is described as follows: NCI Yeast Anticancer Drug Screen. Data for the mec2-1 strain (AID 157). To be noted: S. cerevisiae mec2-1 strain, stronger effect = higher value. In short, it runs like this: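 Yeast mec2-1 mutant treated with compound. Readout: growth inhibition vs vehicle controls.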
The nature of assay [3]: NCI Yeast Anticancer Drug Screen. Data for the sgs1 mgt1 strain (AID 161).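 Further: 0% = growth of cultures given vehicle only.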 To be noted: S. cerevisiae sgs1 mgt1 strain, stronger effect = higher value. The essentials: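 Inhibition of yeast growth, normalised to vehicle-treated controls, is reported for a strain bearing genetic alterations in DNA damage repair.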
Assay [4] in a line: NCI Yeast Anticancer Drug Screen. Data for the cln2 rad14 strain (AID 165).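 Further: 0% = growth equal to vehicle treated cultures.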 Conditions: S. cerevisiae cln2 rad14 strain, stronger effect = higher value. In short, it runs like this: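 cln2 rad14 yeast strain; compound exposure; growth inhibition read vs vehicle controls.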
Assay [5] can be described thus: NCI Yeast Anticancer Drug Screen. Data for the bub3 strain (AID 167). Conditions: S. cerevisiae bub3 mutant strain, stronger effect = higher value. In short, it runs like this:
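Inhibition values come from growth of compound-treated mutant yeast normalised to vehicle-treated controls.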

Assay [6] in a line: NCI Yeast Anticancer Drug Screen. Data for the mlh1 rad18 strain (AID 175). Conditions: S. cerevisiae mlh1 rad18 strain growth inhibition, stronger effect = higher value. In short, it runs like this:
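Yeast w/ defined DNA-repair lesions; compound exposure; growth vs vehicle controls → % inhibition.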

[7] abbreviates: at 5.0 µM (retest, dose inferred, filed as 0.5).
The mark [8] stands for this setting: at 50.0 µM (retest, dose inferred, filed as 5.0).

As to `O=C1/C(=C\c2ccc([N+](=O)[O-])cc2)Sc2scc(-c3ccc(O)c(O)c3)[n+]21`, the growth inhibition in assay [1] (setting [7]) is 6% (inactive); in assay [1] (setting [8]) it was 93% (active); in assay [1] (at 50.0 µM) it was 83.2% (active); in assay [2] (setting [7]), -10% (inactive); in assay [2] (setting [8]), 95% (active); in assay [2] (at 50.0 µM) it was 93.8% (active). In addition, the growth inhibition in assay [3] (setting [7]) is 14% (inactive); in assay [3] (setting [8]) it was 96% (active); in assay [3] (at 50.0 µM) it was 94.9% (active); in assay [4] (setting [7]), -4% (inactive); in assay [4] (setting [8]), 93% (active); in assay [4] (at 50.0 µM), 71.1% (active). For the same molecule, the growth inhibition in assay [5] (setting [7]) is -19% (inactive); in assay [5] (setting [8]) it was 98% (active); in assay [5] (at 50.0 µM), 92.5% (active); in assay [6] (setting [7]) it was 23% (inactive); in assay [6] (setting [8]), 97% (active); in assay [6] (at 50.0 µM), 90.8% (active).

As for `COC1/C=C/OC2(C)Oc3c(C)c(O)c4c(c3C2=O)C(=O)C=C(NC(=O)/C(C)=C\C=C\C(C)C2OC(C)(C)OC(C2C)C(C)C(OC(C)=O)C1C)C4=O` (stereo unspecified), the growth inhibition was 2% (inactive) in assay [1] (setting [7]); 89% (active) in assay [1] (setting [8]); 51.9% (inactive) in assay [1] (at 50.0 µM); 30% (inactive) in assay [2] (setting [7]); 79% (active) in assay [2] (setting [8]); 57.3% (inactive) in assay [2] (at 50.0 µM). In addition, the growth inhibition in assay [3] (setting [7]) is -3% (inactive); in assay [3] (setting [8]) it was 73% (active); in assay [3] (at 50.0 µM) it was 60.8% (inactive); in assay [4] (setting [7]) it was 1% (inactive); in assay [4] (setting [8]), 89% (active); in assay [4] (at 50.0 µM), 57% (inactive). Further, the growth inhibition in assay [5] (setting [7]) was 2% (inactive); in assay [5] (setting [8]) it was 74% (active); in assay [5] (at 50.0 µM), 45.8% (inactive); in assay [6] (setting [7]), 3% (inactive); in assay [6] (setting [8]) it was 92% (active); in assay [6] (at 50.0 µM), 60.8% (inactive).

Turning to `O=[N+]([O-])c1cccc2nc3ccccc3c(NCCN(CCO)CCO)c12`, the growth inhibition in assay [1] (setting [7]) was 81% (active); in assay [1] (setting [8]), 94% (active); in assay [1] (at 50.0 µM), 71% (active); in assay [2] (setting [7]) it was 88% (active); in assay [2] (setting [8]), 98% (active); in assay [2] (at 50.0 µM), 73.4% (active). In addition, the growth inhibition was 91% (active) in assay [3] (setting [7]); 98% (active) in assay [3] (setting [8]); 52.5% (inactive) in assay [3] (at 50.0 µM); 95% (active) in assay [4] (setting [7]); 99% (active) in assay [4] (setting [8]); 84.8% (active) in assay [4] (at 50.0 µM). Besides, the growth inhibition was 79% (active) in assay [5] (setting [7]); 99% (active) in assay [5] (setting [8]); -17.6% (inactive) in assay [5] (at 50.0 µM); 90% (active) in assay [6] (setting [7]); 96% (active) in assay [6] (setting [8]); 58% (inactive) in assay [6] (at 50.0 µM).

For `CC(=O)OCC(OC(C)=O)C(OC(C)=O)C(OC(C)=O)C(OC(C)=O)C(/C=N/Nc1ccccc1)=N/Nc1ccccc1` (stereo unspecified), the growth inhibition in assay [1] (setting [7]) was 21% (inactive) and -14% (inactive); in assay [1] (setting [8]) it was 90% (active) and 4% (inactive); in assay [1] (at 50.0 µM), 94.8% (active) and 57.6% (inactive); in assay [2] (setting [7]), 4% (inactive) and 1% (inactive); in assay [2] (setting [8]), 68% (inactive) and -7% (inactive); in assay [2] (at 50.0 µM), 48.1% (inactive) and 4.7% (inactive). For the same molecule, the growth inhibition in assay [3] (setting [7]) is -12% (inactive) and -18% (inactive); in assay [3] (setting [8]), 50% (inactive) and 9% (inactive); in assay [3] (at 50.0 µM), 47.8% (inactive) and 6.1% (inactive); in assay [4] (setting [7]), 23% (inactive) and 0% (inactive); in assay [4] (setting [8]), 86% (active) and 1% (inactive); in assay [4] (at 50.0 µM), 44.4% (inactive) and 29.6% (inactive). For the same molecule, the growth inhibition in assay [5] (setting [7]) is 7% (inactive) and -3% (inactive); in assay [5] (setting [8]), 87% (active) and -12% (inactive); in assay [5] (at 50.0 µM), 86.3% (active) and 18.7% (inactive); in assay [6] (setting [7]) it was 26% (inactive) and -3% (inactive); in assay [6] (setting [8]), 93% (active) and -1% (inactive); in assay [6] (at 50.0 µM), 95.2% (active) and 40.5% (inactive).

On to `CCc1cc2c(cc1C(C)=O)C(C)(C)CCC2`, for which the growth inhibition in assay [1] (setting [7]) was 6% (inactive); in assay [1] (setting [8]), 95% (active); in assay [1] (at 50.0 µM) it was 98.5% (active); in assay [2] (setting [7]), 2% (inactive); in assay [2] (setting [8]), 97% (active); in assay [2] (at 50.0 µM), 98.7% (active). In addition, the growth inhibition in assay [3] (setting [7]) was 14% (inactive); in assay [3] (setting [8]), 98% (active); in assay [3] (at 50.0 µM) it was 98.5% (active); in assay [4] (setting [7]), 11% (inactive); in assay [4] (setting [8]) it was 97% (active); in assay [4] (at 50.0 µM), 93% (active). Further, the growth inhibition in assay [5] (setting [7]) was -3% (inactive); in assay [5] (setting [8]) it was 96% (active); in assay [5] (at 50.0 µM) it was 98.7% (active); in assay [6] (setting [7]) it was 9% (inactive); in assay [6] (setting [8]), 98% (active); in assay [6] (at 50.0 µM), 98.7% (active).

Regarding `O=C1C=C(O)c2ccccc2C1=O.[Ag]`, the growth inhibition in assay [1] (setting [7]) is 99% (active); in assay [1] (setting [8]), 99% (active); in assay [1] (at 50.0 µM), 88.8% (active) and 99.5% (active); in assay [2] (setting [7]) it was 100% (active); in assay [2] (setting [8]), 99% (active); in assay [2] (at 50.0 µM) it was 75% (active) and 99.5% (active). Besides, the growth inhibition is 99% (active) in assay [3] (setting [7]); 99% (active) in assay [3] (setting [8]); 96.4% (active) and 99.4% (active) in assay [3] (at 50.0 µM); 100% (active) in assay [4] (setting [7]); 99% (active) in assay [4] (setting [8]); 66.2% (inactive) and 99% (active) in assay [4] (at 50.0 µM). In addition, the growth inhibition in assay [5] (setting [7]) was 99% (active); in assay [5] (setting [8]), 99% (active); in assay [5] (at 50.0 µM) it was 86.3% (active) and 99.3% (active); in assay [6] (setting [7]), 99% (active); in assay [6] (setting [8]) it was 99% (active); in assay [6] (at 50.0 µM), 87.5% (active) and 99.2% (active).

As to `OC(C/C=C/c1ccccc1)(c1ccccc1)c1ccccc1`, the growth inhibition is 3% (inactive) in assay [1] (setting [7]); 39% (inactive) in assay [1] (setting [8]); 97% (active) and 97.5% (active) in assay [1] (at 50.0 µM); -1% (inactive) in assay [2] (setting [7]); 48% (inactive) in assay [2] (setting [8]); 98.7% (active) in assay [2] (at 50.0 µM). The growth inhibition in assay [3] (setting [7]) was 7% (inactive); in assay [3] (setting [8]), 52% (inactive); in assay [3] (at 50.0 µM) it was 98.1% (active) and 98.2% (active); in assay [4] (setting [7]), 7% (inactive); in assay [4] (setting [8]), 55% (inactive); in assay [4] (at 50.0 µM), 96.9% (active) and 98.2% (active). Moreover, the growth inhibition in assay [5] (setting [7]) is 29% (inactive); in assay [5] (setting [8]), 83% (active); in assay [5] (at 50.0 µM), 96.8% (active) and 97.7% (active); in assay [6] (setting [7]), -2% (inactive); in assay [6] (setting [8]), 61% (inactive); in assay [6] (at 50.0 µM) it was 97.4% (active) and 98.2% (active).

(Values after PubChem BioAssay (NCI).)
